This excerpt belongs to a sample that is enriched for the strongest signals.
How the values were obtained:
Experiment in all cases: glycan array binding signal (z-score within array); higher = stronger binding
Conditions in all cases: glycan notation: IUPAC condensed, linker removed
[1] = molecular target: Fuc(a1-2)Gal(b1-3)GlcNAc(b1-2)Man(a1-3)[Fuc(a1-2)Gal(b1-3)GlcNAc(b1-2)Man(a1-6)]Man(b1-4)GlcNAc(b1-4)GlcNAc
Method in brief: (§1)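 Columns mapping to the same glycan were averaged after glycan names were converted to IUPAC-condensed notation. The data come from 3228 arrays in the Consortium for Functional Glycomics database, limited to those with an available protein sequence. Binding is reported as a within-array Z-score averaged across arrays of one protein sequence and across linkers.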

[2] = molecular target: Fuc(a1-2)Gal(b1-3)GlcNAc(b1-3)[Neu5Ac(a2-6)Gal(b1-4)GlcNAc(b1-6)]Gal(b1-4)Glc
Method in brief: as §1

[3] = molecular target: Fuc(a1-2)Gal(b1-3)[Fuc(a1-4)]GlcNAc(b1-3)[Gal(b1-4)GlcNAc(b1-6)]Gal(b1-4)Glc
Method in brief: as §1

[4] = molecular target: Fuc(a1-2)[Gal(a1-3)]Gal(b1-3)GlcNAc(b1-2)Man(a1-3)[Fuc(a1-2)[Gal(a1-3)]Gal(b1-3)GlcNAc(b1-2)Man(a1-6)]Man(b1-4)GlcNAc(b1-4)[Fuc(a1-6)]GlcNAc
Method in brief: as §1

[5] = molecular target: Fuc(a1-2)[Gal(a1-3)]Gal(b1-3)GlcNAc(b1-6)GalNAc
Method in brief: as §1

[6] = molecular target: Fuc(a1-2)[GalNAc(a1-3)]Gal(b1-4)GlcNAc(b1-2)Man(a1-3)[Fuc(a1-2)[GalNAc(a1-3)]Gal(b1-4)GlcNAc(b1-2)Man(a1-6)]Man(b1-4)GlcNAc(b1-4)GlcNAc
Method in brief: as §1

[7] = molecular target: Fuc(a1-3)[Gal3S(b1-4)]GlcNAc
Method in brief: as §1

[8] = molecular target: Fuc(a1-3)[Gal3S(b1-4)]GlcNAc6S
Method in brief: as §1

[9] = molecular target: Gal(a1-3)Gal(b1-4)GlcNAc(b1-3)GalNAc
Method in brief: as §1

[10] = molecular target: Gal(a1-3)Gal(b1-4)[Fuc(a1-3)]GlcNAc(b1-2)Man(a1-3)[Gal(a1-3)Gal(b1-4)[Fuc(a1-3)]GlcNAc(b1-2)Man(a1-6)]Man(b1-4)GlcNAc(b1-4)GlcNAc
Method in brief: as §1

[11] = molecular target: Gal(a1-3)[Gal(a1-4)]Gal(b1-4)GlcNAc
Method in brief: as §1

[12] = molecular target: Gal(a1-4)Gal(b1-4)GlcNAc
Method in brief: as §1

[13] = molecular target: Gal(a1-4)Gal(b1-4)GlcNAc(b1-2)Man(a1-3)[Gal(a1-4)Gal(b1-4)GlcNAc(b1-2)Man(a1-6)]Man(b1-4)GlcNAc(b1-4)GlcNAc
Method in brief: as §1

[14] = molecular target: Gal(b1-3)GlcNAc(b1-2)Man(a1-3)[GlcNAc(b1-4)][Gal(b1-3)GlcNAc(b1-2)Man(a1-6)]Man(b1-4)GlcNAc(b1-4)GlcNAc
Method in brief: as §1

[15] = molecular target: Gal(b1-3)GlcNAc(b1-3)Gal(b1-4)Glc
Method in brief: as §1

[16] = molecular target: Gal(b1-3)GlcNAc(b1-3)Gal(b1-4)[Fuc(a1-3)]GlcNAc
Method in brief: as §1

[17] = molecular target: Gal(b1-3)[Fuc(a1-4)]GlcNAc(b1-6)GalNAc
Method in brief: as §1

[18] = molecular target: Gal(b1-3)[GlcNAc(b1-6)]GalNAc
Method in brief: as §1

[19] = molecular target: Gal(b1-3)[Neu5Ac(a2-6)]GalNAc
Method in brief: as §1

[20] = molecular target: Gal(b1-4)GlcNAc(b1-2)[Gal(b1-4)GlcNAc(b1-6)]Man(a1-6)[Gal(b1-4)GlcNAc(b1-2)Man(a1-3)]Man(b1-4)GlcNAc(b1-4)[Fuc(a1-6)]GlcNAc
Method in brief: as §1

[21] = molecular target: Gal(b1-4)GlcNAc(b1-3)Gal(b1-4)GlcNAc(b1-2)[Gal(b1-4)GlcNAc(b1-3)Gal(b1-4)GlcNAc(b1-6)]Man(a1-6)[Gal(b1-4)GlcNAc(b1-3)Gal(b1-4)GlcNAc(b1-2)Man(a1-3)]Man(b1-4)GlcNAc(b1-4)[Fuc(a1-6)]GlcNAc
Method in brief: as §1

[22] = molecular target: Gal(b1-4)GlcNAc(b1-3)Gal(b1-4)GlcNAc(b1-3)Gal(b1-4)GlcNAc(b1-3)Gal(b1-4)GlcNAc(b1-2)Man(a1-3)[Gal(b1-4)GlcNAc(b1-3)Gal(b1-4)GlcNAc(b1-3)Gal(b1-4)GlcNAc(b1-3)Gal(b1-4)GlcNAc(b1-2)Man(a1-6)]Man(b1-4)GlcNAc(b1-4)[Fuc(a1-6)]GlcNAc
Method in brief: as §1

[23] = molecular target: Gal3S(b1-3)GlcNAc
Method in brief: as §1

[24] = molecular target: Gal3S(b1-4)[Fuc(a1-3)]GlcNAc
Method in brief: as §1

[25] = molecular target: Glc(b1-4)Glc
Method in brief: as §1

[26] = molecular target: GlcNAc(a1-4)Gal(b1-4)GlcNAc(b1-3)Gal(b1-4)[Fuc(a1-3)]GlcNAc(b1-3)Gal(b1-4)[Fuc(a1-3)]GlcNAc
Method in brief: as §1

[27] = molecular target: GlcNAc(b1-2)Gal(b1-3)GalNAc
Method in brief: as §1

[28] = molecular target: GlcNAc(b1-2)Man(a1-3)[GlcNAc(b1-2)Man(a1-6)]Man(b1-4)GlcNAc(b1-4)GlcNAc
Method in brief: as §1

[29] = molecular target: GlcNAc(b1-2)[GlcNAc(b1-4)]Man(a1-3)[GlcNAc(b1-4)][GlcNAc(b1-2)[GlcNAc(b1-6)]Man(a1-6)]Man(b1-4)GlcNAc(b1-4)[Fuc(a1-6)]GlcNAc
Method in brief: as §1

[30] = molecular target: GlcNAc(b1-3)Gal(b1-4)GlcNAc(b1-3)Gal(b1-4)GlcNAc(b1-2)Man(a1-3)[GlcNAc(b1-3)Gal(b1-4)GlcNAc(b1-3)Gal(b1-4)GlcNAc(b1-2)Man(a1-6)]Man(b1-4)GlcNAc(b1-4)GlcNAc
Method in brief: as §1

[31] = molecular target: GlcNAc(b1-3)Gal(b1-4)GlcNAc(b1-3)Gal(b1-4)GlcNAc(b1-3)Gal(b1-4)GlcNAc(b1-2)[GlcNAc(b1-3)Gal(b1-4)GlcNAc(b1-3)Gal(b1-4)GlcNAc(b1-3)Gal(b1-4)GlcNAc(b1-6)]Man(a1-6)[GlcNAc(b1-3)Gal(b1-4)GlcNAc(b1-3)Gal(b1-4)GlcNAc(b1-3)Gal(b1-4)GlcNAc(b1-2)Man(a1-3)]Man(b1-4)GlcNAc(b1-4)[Fuc(a1-6)]GlcNAc
Method in brief: as §1

[32] = molecular target: GlcNAc(b1-4)GlcNAc(b1-4)GlcNAc(b1-4)GlcNAc(b1-4)GlcNAc
Method in brief: as §1

[33] = molecular target: Man(a1-3)[Man(a1-6)]Man(b1-4)GlcNAc(b1-4)GlcNAc
Method in brief: as §1

[34] = molecular target: Neu5Ac(a2-3)Gal(b1-3)[GlcNAc(b1-6)]GalNAc
Method in brief: as §1

[35] = molecular target: Neu5Ac(a2-3)Gal(b1-4)Glc
Method in brief: as §1

[36] = molecular target: Neu5Ac(a2-3)Gal(b1-4)GlcNAc(b1-2)Man
Method in brief: as §1

[37] = molecular target: Neu5Ac(a2-3)Gal(b1-4)GlcNAc(b1-6)[Neu5Ac(a2-3)Gal(b1-3)]GalNAc
Method in brief: as §1

[38] = molecular target: Neu5Ac(a2-3)Gal(b1-4)[Fuc(a1-3)]GlcNAc(b1-3)GalNAc
Method in brief: as §1

[39] = molecular target: Neu5Ac(a2-6)Gal(b1-4)GlcNAc(b1-2)Man(a1-6)[Gal(b1-4)GlcNAc(b1-2)Man(a1-3)]Man(b1-4)GlcNAc(b1-4)GlcNAc
Method in brief: as §1

[40] = molecular target: Neu5Ac(a2-6)Gal(b1-4)GlcNAc(b1-3)Gal(b1-3)GlcNAc
Method in brief: as §1

[41] = molecular target: Neu5Ac(b2-6)Gal(b1-4)GlcNAc
Method in brief: as §1

B1: GS7807I-bvu-563-22-563 (Bacteroides vulgatus) (protein)
chain: IFSSCTDDFEKLNTSNIQVDPADLPFAAQCTEPMTYCYPPQQNMFQFWTNLTIDLYGGYFMTPNGNFTNGDMGENRGHSGGMYENYYLHIFNNTRRIIAQCDASGERGLSGVMRIVQAYGTLMTTDAYGPIPYSSILSGENEVYFEFDSQKDLYKAMLEDLSTAITDISAMGADEIAKLKSFDCWCNGDKDLWVKIANTMKLRMALRLSKRETEAGNAGMNLKAIATEAAQNTLATVNKDILIDKSLENEMWLMFNWGDCGFNANLVTIMSGTKDPRQPLYMTLNTGDIKNEAGTTTVAANSQYLGIRFASGLPAKPNSWGNFSGWIQGNNGSSYSMPLPIMKAAEAYFLLAEAKLRWDIGSESVKNLYENGIRVSMTNELAYRGAYAGIKEYPEGAVDAYINGTSTQIDYTDPIKAELSTPAVNKLSVKWDESASNEEKLERIITQKWLALFPLSTEGWAEQRRTGYPRFFPAFVNESNGAVNTEEGVRRVIYSSQAYDANAKGVEGGIKLLDEENSSKFGISGDKGGTHLWWDNADKGNF
- glycan array binding signal (z-score) [1]: 4.25
- glycan array binding signal (z-score) [2]: -0.639
- glycan array binding signal (z-score) [3]: -0.806
- glycan array binding signal (z-score) [4]: -0.026
- glycan array binding signal (z-score) [5]: 0.231
- glycan array binding signal (z-score) [6]: 0.159
- glycan array binding signal (z-score) [7]: 0.384
- glycan array binding signal (z-score) [8]: 0.755
- glycan array binding signal (z-score) [9]: -1.06
- glycan array binding signal (z-score) [10]: 3.63
- glycan array binding signal (z-score) [11]: 0.09
- glycan array binding signal (z-score) [12]: 0.073
- glycan array binding signal (z-score) [13]: 2.76
- glycan array binding signal (z-score) [14]: 3.75
- glycan array binding signal (z-score) [15]: -1.02
- glycan array binding signal (z-score) [16]: -0.396
- glycan array binding signal (z-score) [17]: -0.343
- glycan array binding signal (z-score) [18]: -0.484
- glycan array binding signal (z-score) [19]: 0.238
- glycan array binding signal (z-score) [20]: -0.297
- glycan array binding signal (z-score) [21]: 2.61
- glycan array binding signal (z-score) [22]: 3.21
- glycan array binding signal (z-score) [23]: 1.03
- glycan array binding signal (z-score) [24]: 0.875
- glycan array binding signal (z-score) [25]: -0.567
- glycan array binding signal (z-score) [26]: 2.71
- glycan array binding signal (z-score) [27]: 0.388
- glycan array binding signal (z-score) [28]: -0.694
- glycan array binding signal (z-score) [29]: -1.04
- glycan array binding signal (z-score) [30]: 2.79
- glycan array binding signal (z-score) [31]: 3.79
- glycan array binding signal (z-score) [32]: -0.951
- glycan array binding signal (z-score) [33]: -0.233
- glycan array binding signal (z-score) [34]: 0.671
- glycan array binding signal (z-score) [35]: 0.689
- glycan array binding signal (z-score) [36]: 2.84
- glycan array binding signal (z-score) [37]: -0.221
- glycan array binding signal (z-score) [38]: 5.03
- glycan array binding signal (z-score) [39]: 1.71
- glycan array binding signal (z-score) [40]: -0.945
- glycan array binding signal (z-score) [41]: -0.47

Source: the supplement of paper PMC8728848
